Results: PubChem BioAssay (NCI)
Compounds without any hit were thinned out: in the full panel of roughly 83,000, 20% have a hit.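 Testing used 96-well plates and a 48-hour single-concentration exposure. Example: -40 means 40% of the starting cells died.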 Activity calls are given as the source filed them. The calls were made as follows: active = growth percent below 10; inactive = the rest.

test system: HS 578T breast; assay: NCI-60 one-dose screen, 48 h (100 = growth as untreated, 0 = no growth, -100 = all killed); details: 10 µM unless noted

Structure (SMILES) | growth
CCNc1cc2c(cc1Br)-c1ccccc1C2=O | 96.8% (inactive)
Cn1cc(-c2noc(-c3cn(C)c4ncccc34)n2)c2cc(Cl)ccc21 | 111% (inactive)
N#Cc1ccc(-c2ccc(COc3ccc(CC4SC(=O)NC4=O)cc3)cc2)cc1 (centres undefined) | 72.5% (inactive)
O=C(N[C@@H]1CCCc2ccccc21)[C@H](CCC(=O)N1CCN(C2CCCCC2)CC1)N1C(=O)[C@@H](N2C(=O)OC[C@@H]2c2ccccc2)[C@H]1/C=C/c1ccccc1 | 48.1% (inactive)
CCOC(=O)/C(C#N)=C(\C)CCc1ccccc1 | 98.7% (inactive)
COc1ccc(C(=O)CSc2nccc(Nc3ccc(C(=O)O)cc3)n2)cc1 | 84.4% (inactive)
O=C(NCCCCCCCNC(=O)OCc1ccc2c(Cl)cc(Cl)c(O)c2n1)OCc1ccc2c(Cl)cc(Cl)c(O)c2n1 | -9.29% (active)
CCN(CCO)CCC(=O)c1ccc([N+](=O)[O-])cc1 | 101% (inactive)
CCOC(=O)COc1c(C)cc(SSc2cc(C)c(OCC(=O)OCC)c(C)c2)cc1C | 122% (inactive)
CC(C)C1=NOC(=O)C1=Cc1cn(-c2ccco2)nc1-c1ccccc1 | 96.1% (inactive)
CCOC(=O)Nc1ccc2c(c1)/C(=N\NC(=S)NC)c1ccccc1-2 | 90.4% (inactive)
COc1ccc(/C=C(/C(=O)c2ccc(Cl)cc2)C(=O)C(F)(F)F)cc1 | 96.2% (inactive)
O=[N+]([O-])c1cccc(N=NNc2cccc([N+](=O)[O-])c2)c1 | 101% (inactive)
COc1ccc2c(c1)c(-c1noc(-c3cn(C)c4ncc(F)cc34)n1)cn2C | 91% (inactive)
CCn1cc(-c2ccnc(NCCNS(=O)(=O)c3cccc4ccccc34)c2)c(-c2cccc(O)c2)n1 | 95.3% (inactive)
Cc1ccc(-c2cc(O)c(-c3ccc(C)cc3C)cc2O)c(C)c1 | 87.9% (inactive)
CCc1ccc(-c2ccc(COc3ccc(CC4SC(=O)NC4=O)cc3)cc2)cc1 (centres undefined) | 80.9% (inactive)
CCCn1ccnc1C(O)c1ccc(OCc2ccccc2)c(OC)c1 (centres undefined) | 109% (inactive)
O=C(Nc1cc(F)cc2cccnc12)c1cnc(N2CCNCC2)cn1 | 82.2% (inactive)

Structure (SMILES) | growth
O=C(CCCSc1nc(-c2ccccc2)cc(-c2ccccc2)n1)NO | 45.2% (inactive)
O=C(CCN1CCCCC1)c1ccc(Cl)cc1 | 108% (inactive)
O=C(NCCCNC(=O)OCc1ccc2c(Br)cc(Br)c(O)c2n1)OCc1ccc2c(Br)cc(Br)c(O)c2n1 | -19.1% (active)
Cc1ccc(N)c(O)c1 | 92.9% (inactive)
COc1cc2c(=O)[nH]c3cc([N+](=O)[O-])ccc3c2cc1[N+](=O)[O-] | 66.6% (inactive)
C/C=C/C1OC23CCCCC2C(C#N)(C(=N)O3)C1(C#N)C#N (centres undefined) | 96.9% (inactive)
Cc1ccc(S(=O)(=O)NCCCNc2nccc(-c3c(-c4cccc(F)c4)nc4occn34)n2)cc1 | 68% (inactive)
COc1ccc2c(c1)C(C)Cc1c(ncnc1-n1cnc3ccccc31)N2C (centres undefined) | 31.6% (inactive)
Clc1ccccc1/C=N\Nc1ccccn1 | 99.4% (inactive)
CC(C)C1=NOC(=O)C1=Cc1cn(-c2ccccc2)nc1-c1cccc([N+](=O)[O-])c1 | 29.7% (inactive)
CC(C)C1=NOC(=O)C1=Cc1cn(-c2cccnc2)nc1-c1ccccc1 | 106% (inactive)
O=C1COCCN1c1ccc(NCc2cn(Cc3ccccc3)c3ccccc23)cc1 | 89.4% (inactive)
COc1ccc(N(c2nc(-c3ccc([N+](=O)[O-])cc3)cs2)C(C)C)cc1 | 85% (inactive)
OC(c1ccc(Cl)cc1)(c1ccc(Cl)cc1)C(O)(c1ccc(Cl)cc1)c1ccc(Cl)cc1 | 68.6% (inactive)
O=C(NCc1ccc(Cn2c(=O)sn(-c3ccccc3)c2=O)cc1)OCc1ccc2c(Br)cc(Br)c(O)c2n1 | -1.98% (active)
O=S(=O)(NCCNc1nccc(-c2c(-c3cccc(F)c3)nc3occn23)n1)c1ccc(C(F)(F)F)cc1 | 74.3% (inactive)
O=C(Nc1ccc(Cl)c(C(F)(F)F)c1)Nc1ccc(-c2cccnc2)cc1N1CCC(CO)CC1 | 34.4% (inactive)
O=C(CCNCc1ccccc1)c1ccccc1 | 110% (inactive)

test system: NCI/ADR-RES ovarian; assay: as above; details: 10 µM unless noted

Structure (SMILES) | growth
CCNc1cc2c(cc1Br)-c1ccccc1C2=O | 96% (inactive)
Cn1cc(-c2noc(-c3cn(C)c4ncccc34)n2)c2cc(Cl)ccc21 | 89.8% (inactive)
N#Cc1ccc(-c2ccc(COc3ccc(CC4SC(=O)NC4=O)cc3)cc2)cc1 (centres undefined) | 37.8% (inactive)
O=C(N[C@@H]1CCCc2ccccc21)[C@H](CCC(=O)N1CCN(C2CCCCC2)CC1)N1C(=O)[C@@H](N2C(=O)OC[C@@H]2c2ccccc2)[C@H]1/C=C/c1ccccc1 | 33.3% (inactive)
CCOC(=O)/C(C#N)=C(\C)CCc1ccccc1 | 98.8% (inactive)
COc1ccc(C(=O)CSc2nccc(Nc3ccc(C(=O)O)cc3)n2)cc1 | 103% (inactive)
O=C(NCCCCCCCNC(=O)OCc1ccc2c(Cl)cc(Cl)c(O)c2n1)OCc1ccc2c(Cl)cc(Cl)c(O)c2n1 | -29.5% (active)
CCN(CCO)CCC(=O)c1ccc([N+](=O)[O-])cc1 | 102% (inactive)
CCOC(=O)COc1c(C)cc(SSc2cc(C)c(OCC(=O)OCC)c(C)c2)cc1C | 110% (inactive)
CC(C)C1=NOC(=O)C1=Cc1cn(-c2ccco2)nc1-c1ccccc1 | 98% (inactive)
CCOC(=O)Nc1ccc2c(c1)/C(=N\NC(=S)NC)c1ccccc1-2 | 76.7% (inactive)
COc1ccc(/C=C(/C(=O)c2ccc(Cl)cc2)C(=O)C(F)(F)F)cc1 | 95.8% (inactive)
O=[N+]([O-])c1cccc(N=NNc2cccc([N+](=O)[O-])c2)c1 | 94.4% (inactive)
COc1ccc2c(c1)c(-c1noc(-c3cn(C)c4ncc(F)cc34)n1)cn2C | 68.3% (inactive)
CCn1cc(-c2ccnc(NCCNS(=O)(=O)c3cccc4ccccc34)c2)c(-c2cccc(O)c2)n1 | 102% (inactive)
Cc1ccc(-c2cc(O)c(-c3ccc(C)cc3C)cc2O)c(C)c1 | 52.2% (inactive)
CCc1ccc(-c2ccc(COc3ccc(CC4SC(=O)NC4=O)cc3)cc2)cc1 (centres undefined) | 65.1% (inactive)
CCCn1ccnc1C(O)c1ccc(OCc2ccccc2)c(OC)c1 (centres undefined) | 91.3% (inactive)
O=C(Nc1cc(F)cc2cccnc12)c1cnc(N2CCNCC2)cn1 | 87.6% (inactive)

Structure (SMILES) | growth
O=C(CCCSc1nc(-c2ccccc2)cc(-c2ccccc2)n1)NO | -12.1% (active)
O=C(CCN1CCCCC1)c1ccc(Cl)cc1 | 114% (inactive)
O=C(NCCCNC(=O)OCc1ccc2c(Br)cc(Br)c(O)c2n1)OCc1ccc2c(Br)cc(Br)c(O)c2n1 | -29% (active)
Cc1ccc(N)c(O)c1 | 92.8% (inactive)
COc1cc2c(=O)[nH]c3cc([N+](=O)[O-])ccc3c2cc1[N+](=O)[O-] | 48.7% (inactive)
C/C=C/C1OC23CCCCC2C(C#N)(C(=N)O3)C1(C#N)C#N (centres undefined) | 104% (inactive)
Cc1ccc(S(=O)(=O)NCCCNc2nccc(-c3c(-c4cccc(F)c4)nc4occn34)n2)cc1 | 85% (inactive)
COc1ccc2c(c1)C(C)Cc1c(ncnc1-n1cnc3ccccc31)N2C (centres undefined) | 11.3% (inactive)
Clc1ccccc1/C=N\Nc1ccccn1 | 91.1% (inactive)
CC(C)C1=NOC(=O)C1=Cc1cn(-c2ccccc2)nc1-c1cccc([N+](=O)[O-])c1 | 97% (inactive)
CC(C)C1=NOC(=O)C1=Cc1cn(-c2cccnc2)nc1-c1ccccc1 | 110% (inactive)
O=C1COCCN1c1ccc(NCc2cn(Cc3ccccc3)c3ccccc23)cc1 | 101% (inactive)
COc1ccc(N(c2nc(-c3ccc([N+](=O)[O-])cc3)cs2)C(C)C)cc1 | 86.2% (inactive)
OC(c1ccc(Cl)cc1)(c1ccc(Cl)cc1)C(O)(c1ccc(Cl)cc1)c1ccc(Cl)cc1 | 48.5% (inactive)
O=C(NCc1ccc(Cn2c(=O)sn(-c3ccccc3)c2=O)cc1)OCc1ccc2c(Br)cc(Br)c(O)c2n1 | -1.25% (active)
O=S(=O)(NCCNc1nccc(-c2c(-c3cccc(F)c3)nc3occn23)n1)c1ccc(C(F)(F)F)cc1 | 95.5% (inactive)
O=C(Nc1ccc(Cl)c(C(F)(F)F)c1)Nc1ccc(-c2cccnc2)cc1N1CCC(CO)CC1 | 26.2% (inactive)
O=C(CCNCc1ccccc1)c1ccccc1 | 105% (inactive)
